Calls of active or inactive are those of the source. Cut-off read from the data, not from the text of the source: active = inhibition above about 44%; inactive = the rest.
Biological target: Steroidogenic factor 1 (Homo sapiens) (UniProt Q13285)
Test: SF1 (NR5A1) inverse agonists, counter-screen for LRH-1 inverse agonist project, cell-based, luminescence, high throughput (AID 651614);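 note: cells cotransfected with StAR promoter reporter and SF1 expression vector; 0% = vehicle on cells with receptor and 100% = vehicle on cells lacking receptor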
Conditions: cell-based SF1 luciferase reporter, at 3.6 µM, stronger effect = higher value

Sequence of Steroidogenic factor 1 (Homo sapiens) (Q13285 whole entry, looked up): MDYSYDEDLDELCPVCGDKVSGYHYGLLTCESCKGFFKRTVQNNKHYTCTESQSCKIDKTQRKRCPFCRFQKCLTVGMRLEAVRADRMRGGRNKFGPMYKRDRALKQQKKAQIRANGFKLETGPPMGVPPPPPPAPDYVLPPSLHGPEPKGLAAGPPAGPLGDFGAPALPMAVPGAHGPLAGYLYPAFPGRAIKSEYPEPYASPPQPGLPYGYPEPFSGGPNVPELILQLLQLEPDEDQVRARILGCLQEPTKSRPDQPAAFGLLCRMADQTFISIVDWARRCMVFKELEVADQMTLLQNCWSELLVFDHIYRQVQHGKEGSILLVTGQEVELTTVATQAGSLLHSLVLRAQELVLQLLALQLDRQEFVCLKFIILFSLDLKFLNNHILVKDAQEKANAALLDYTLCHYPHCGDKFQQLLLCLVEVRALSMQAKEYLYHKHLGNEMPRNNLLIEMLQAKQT

| Compound | inhibition |
| --- | --- |
| Cc1c([N+](=O)[O-])cc(C(=O)Nc2ccc(Cc3ccncc3)cc2)cc1[N+](=O)[O-] | 45% (active) |
| Cc1cccc(-c2cc(NCCc3cccnc3)n3nccc3n2)c1 | 41.3% (inactive) |
| CC1(C)CC(=O)C=C(c2ccc3c(c2)OCO3)C1 | 42.1% (inactive) |
| COc1ccc(-c2c(-c3ccccc3)c(C(=O)C(=O)NCCCN(C)C)n3ccc4cc(OC)c(OC)cc4c23)cc1OC | 32.1% (inactive) |
| O=C(Cc1c(F)cccc1Cl)Nc1ccncc1 | 43.5% (active) |
| COc1cc(C(=O)Nc2ccccc2C(=O)Nc2ccccn2)cc(OC)c1OC | 62.1% (active) |
| CN(C)S(=O)(=O)c1cccc(C(=O)OCC(=O)Nc2ccc3c(c2)OCCO3)c1 | 52.3% (active) |
| CCOc1ccc(NC(=O)Cn2nc(-c3ccccc3Cl)n(CC)c2=S)cc1 | 54.6% (active) |
| O=C(Nc1ccc(Oc2ccccc2)cc1)c1csc([C@H]2C[C@H](O)[C@@H](CO)O2)n1 | 61.1% (active) |
| COc1ccc(-c2cc(NC=O)c3ncc(-c4ccc(C(C)=O)cc4)n3c2)cn1 | 59% (active) |
| CCOC(=O)c1ccc(N2CCN(C(=O)c3ccccc3)CC2)c(NC(=O)c2ccco2)c1 | 40.9% (inactive) |
| O=C(Nc1cc(Cl)ccc1-n1cncn1)c1ccc([N+](=O)[O-])o1 | 61.8% (active) |
| CCCc1cc(NCCOCCO)n2c(nc3ccccc32)c1C#N | 36.6% (inactive) |
| CCOc1ccc(CCNC(=O)COC(=O)c2cccnc2OCC)cc1OCC | 48.7% (active) |
| Cc1ccc(-c2nn3c(C)nnc3s2)cc1NC(=O)c1ccco1 | 60.7% (active) |
